Drawing on PubChem BioAssay (EPA / NIEHS), this text covers outcome and AC50 for 19 compounds.

Activity calls are given as the source filed them. Rule for the calls: active = hit-call score of the fitted dose curve at least 0.9, where 1 is the maximum; inactive = score below 0.9.

Holding throughout (details): mRNA level, 48 h; actives raise or lower the signal
Read-out in experiment [1]: ATP-citrate lyase (ACLY), ACLY (gene 47)
Briefly: LTEA_HepaRG_ACLY: Life Technologies and Expression Analysis (LTEA) Assay for ATP-citrate lyase (ACLY) using HepaRG (AID 2283466). Summed up: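 Differentiated HepaRG cells exposed 48 h in serum-free induction medium to eight half-log concentrations up to 100 uM in 0.5% DMSO, duplicates. Transcript measured by Fluidigm TaqMan qRT-PCR, normalized to ACTB, GAPDH, POLR2A; bidirectional fit versus DMSO.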

Read-out in experiment [2]: Peroxisomal acyl-coenzyme A oxidase 1 (ACOX1) gene, ACOX1 (gene 51)
As to the kind of experiment: LTEA_HepaRG_ACOX1: Life Technologies and Expression Analysis (LTEA) Assay for Peroxisomal acyl-coenzyme A oxidase 1 (ACOX1) gene using HepaRG (AID 2283467). The gist of the method:
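HepaRG cells, plated 48 h then switched to serum-free induction medium, were exposed in duplicate for 48 h to 8-point half-log concentrations up to 100 uM in 0.5% DMSO. ACOX1 mRNA was measured by qRT-PCR, normalized to ACTB/GAPDH/POLR2A, and fitted bidirectionally versus DMSO.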

Read-out in experiment [3]: Alkaline Phosphatase, Placental (ALPP) gene, ALPP (gene 250)
Briefly: LTEA_HepaRG_ALPP: Life Technologies and Expression Analysis (LTEA) Assay for Alkaline Phosphatase, Placental (ALPP) gene using HepaRG (AID 2283468). Summed up:
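Expression of ALPP was quantified by qRT-PCR against three housekeeping genes in human HepaRG cultures treated for 48 h with an eight-point concentration series up to 100 uM. Activity in either direction was fitted relative to 0.5% DMSO.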

Read-out in experiment [4]: Bcl-2 (BAD) gene, BAD (gene 572)
As to the kind of experiment: LTEA_HepaRG_BAD: Life Technologies and Expression Analysis (LTEA) Assay for Bcl-2 (BAD) gene using HepaRG (AID 2283469). Summed up:
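Differentiated HepaRG cells were exposed in duplicate in 0.5% DMSO for 48 h to eight-point half-log concentrations up to 100 uM. BAD mRNA was measured by Fluidigm TaqMan qRT-PCR, normalized to ACTB, GAPDH and POLR2A, and fitted bidirectionally against DMSO.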

Read-out in experiment [5]: Bcl-2 (BAX) gene, BAX (gene 581)
Briefly: LTEA_HepaRG_BAX: Life Technologies and Expression Analysis (LTEA) Assay for Bcl-2 (BAX) gene using HepaRG (AID 2283470). The gist of the method:
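HepaRG (human liver), 48 h exposure, duplicate wells. 8-pt curve, half-log from 100 uM, 0.5% DMSO. BAX transcript by TaqMan qRT-PCR; ACTB/GAPDH/POLR2A normalization; gain or loss vs DMSO baseline.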

Read-out in experiment [6]: adenosine kinase (ADK) gene, ADK (gene 132)
Briefly: LTEA_HepaRG_ADK: Life Technologies and Expression Analysis (LTEA) Assay for adenosine kinase (ADK) gene using HepaRG (AID 2283471). Summed up:
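HepaRG (human liver), 48 h chemical exposure, 8-pt half-log series, top 100 uM, 0.5% DMSO vehicle. Readout: ADK mRNA by qRT-PCR vs housekeeping genes; bidirectional curve fit relative to DMSO baseline.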

Read-out in experiment [7]: Alpha-fetoprotein (AFP) gene, AFP (gene 174)
Briefly: LTEA_HepaRG_AFP: Life Technologies and Expression Analysis (LTEA) Assay for Alpha-fetoprotein (AFP) gene using HepaRG (AID 2283472). Summed up:
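HepaRG, single lot; 48 h post-plating -> serum-free induction medium; cpd 8-pt, 100 uM top, half-log, 0.5% DMSO, duplicate, 48 h. RNA -> qRT-PCR AFP, norm ACTB/GAPDH/POLR2A. Bidirectional fit vs DMSO.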

Read-out in a further experiment: BCL2L11 (gene 10018)
Briefly: LTEA_HepaRG_BCL2L11: Life Technologies and Expression Analysis (LTEA) Assay for Bcl-2 (BCL2L11) gene using HepaRG (AID 2283473). Summed up: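 Cells were plated, cultured 48 h, switched to serum-free induction medium, then dosed in duplicate for 48 h at eight half-log concentrations up to 100 uM. Lysates underwent RNA isolation and TaqMan qRT-PCR; gain or loss versus DMSO was fitted.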

Read-out in experiment [8]: Apolipoprotein A-V (APOA5) gene, APOA5 (gene 116519)
As to the kind of experiment: LTEA_HepaRG_APOA5: Life Technologies and Expression Analysis (LTEA) Assay for Apolipoprotein A-V (APOA5) gene using HepaRG (AID 2283474). Summed up:
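Human liver HepaRG cells are treated 48 h with test chemicals (100 uM top, half-log dilutions, 0.5% DMSO). APOA5 mRNA induction or loss is measured by qRT-PCR relative to vehicle.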

Read-out in experiment [9]: Apoptosis regulator Bcl-2 (Homo sapiens) (UniProt P10415)
As to the kind of experiment: LTEA_HepaRG_BCL2: Life Technologies and Expression Analysis (LTEA) Assay for Bcl-2 gene using HepaRG (AID 2283475). The gist of the method: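 HepaRG, plated 48 h then switched to serum-free induction medium; dosed 48 h, 8 conc. (max 100 uM, half-log steps), duplicate, 0.5% DMSO. Lysis in RLT, RNA isolated, TaqMan qRT-PCR for BCL2; ACTB/GAPDH/POLR2A normalisation; bidirectional fit vs DMSO.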

Chain of Apoptosis regulator Bcl-2 (Homo sapiens) (P10415 whole entry, looked up): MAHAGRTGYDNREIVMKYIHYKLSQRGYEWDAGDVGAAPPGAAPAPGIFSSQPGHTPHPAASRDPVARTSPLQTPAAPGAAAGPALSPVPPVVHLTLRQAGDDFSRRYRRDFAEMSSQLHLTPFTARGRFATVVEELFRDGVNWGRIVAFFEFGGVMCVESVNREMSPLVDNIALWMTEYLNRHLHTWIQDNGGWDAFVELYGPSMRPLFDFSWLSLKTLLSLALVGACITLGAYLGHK

On to `COP(=O)(OC)O/C(C)=C/C(=O)N(C)C`, for which the compound was called inactive in experiment [1], in experiment [2], in [3], in [4], in experiment [5] and in experiment [6]. In addition, the call (in experiment [7]; in the experiment with BCL2L11 (gene 10018); in experiment [8]; in experiment [9]) was inactive.
As for `CC1(C)CON(Cc2ccccc2Cl)C1=O`, the compound was classed as inactive in experiment [1], in experiment [2], in [3], in experiment [4], in experiment [5] and in experiment [6]. The compound was called inactive (in experiment [7]; in the experiment with BCL2L11 (gene 10018); in experiment [8]; in experiment [9]).
Regarding `C=CCOC(=O)C(C)(C)OC(=O)c1cc(-n2c(=O)cc(C(F)(F)F)n(C)c2=O)ccc1Cl`, the call in experiment [1], in [2], in experiment [4], in [5], in experiment [6] and in [7] was inactive. The compound was called inactive (with BCL2L11 (gene 10018); in experiment [8]; in experiment [9]).
Regarding `COP(=S)(OC)Oc1ccc([N+](=O)[O-])c(C)c1`, the call in [1], in [2], in experiment [4], in experiment [5], in [6] and in experiment [7] was inactive. Moreover, the compound was called inactive (with BCL2L11 (gene 10018); in [8]; in [9]).
For the compound `CCSC(=O)N1CCCCCC1`, the result in experiment [1], in [2], in experiment [4], in [5], in [6] and in [7] was inactive. Also, the outcome (with BCL2L11 (gene 10018); in experiment [8]; in [9]) was inactive.
`CS(=O)(=O)c1cc(C(F)(F)F)ccc1C(=O)c1cnoc1C1CC1`: the compound was classed as inactive in [1], in [2], in [4], in [5], in [6] and in experiment [7]. The outcome (with BCL2L11 (gene 10018); in [8]; in [9]) was inactive.
Take `Nc1c(Cl)c(Cl)nc(C(=O)O)c1Cl`: the result in [1], in experiment [2], in experiment [4], in [5], in [6] and in experiment [7] was inactive. Besides, the compound was called inactive (with BCL2L11 (gene 10018); in experiment [8]; in [9]).
For `Cn1c(-c2ccccc2)cc(-c2ccccc2)[n+]1C`, the result (in [1]; in experiment [4]; in experiment [5]; with BCL2L11 (gene 10018)) was inactive. Further, the AC50 is 21.2 µM (active) in experiment [2]; 82.1 µM (active) in experiment [6]; 39.5 µM (active) in [7]; 63.8 µM (active) in experiment [8]; 13.3 µM (active) in experiment [9].
Take `COCc1cnc(C2=NC(C)(C(C)C)C(=O)N2)c(C(=O)O)c1` (stereo not drawn): the outcome in [1], in experiment [2], in [4], in experiment [5], in experiment [6] and in experiment [7] was inactive. In addition, the call (with BCL2L11 (gene 10018); in experiment [8]; in [9]) was inactive.
For the compound `CC(C)N1C(=O)N(c2ccccc2)CSC1=NC(C)(C)C`, the AC50 is 84.3 µM (active) in [1]; 77.4 µM (active) in [5]; 64.4 µM (active) in experiment [7]; 81.8 µM (active) in experiment [8]; 78.7 µM (active) in experiment [9]. The compound was classed as inactive (in [2]; in [4]; in [6]; with BCL2L11 (gene 10018)).
For `N#CN=C1SCCN1Cc1ccc(Cl)nc1`, the result in experiment [1], in [2], in experiment [4], in experiment [5], in experiment [6] and in [7] was inactive. Further, the result (in the experiment with BCL2L11 (gene 10018); in experiment [8]; in [9]) was inactive.
On to `CCOc1nc(C(Cl)(Cl)Cl)ns1`, for which the AC50 in experiment [1] was 23.8 µM (active); in [2], 1.11 µM (active); in experiment [4], 1.3 µM (active); in experiment [5], 1.39 µM (active); in experiment [6], 1.06 µM (active); in experiment [7] it was 1.77 µM (active). For the same compound, the AC50 in the experiment with BCL2L11 (gene 10018) is 0.862 µM (active); in experiment [8], 1.44 µM (active); in experiment [9], 1.51 µM (active).
Take `CC1(C)C(C(=O)OC(C#N)c2cccc(Oc3ccccc3)c2)C1(C)C` (stereo not drawn): the compound was classed as inactive in experiment [1], in [2], in experiment [4], in experiment [5], in [6] and in [7]. For the same compound, the call (in the experiment with BCL2L11 (gene 10018); in experiment [8]; in experiment [9]) was inactive.
Regarding `CN=C=S`, the result in experiment [1], in experiment [2], in experiment [4], in experiment [5], in [6] and in experiment [7] was inactive. The outcome (with BCL2L11 (gene 10018); in [8]; in experiment [9]) was inactive.
Take `CCOc1nc(F)cc2nc(S(=O)(=O)Nc3c(Cl)cccc3Cl)nn12`: the outcome (in experiment [1]; in experiment [2]; in [4]; in experiment [5]; with BCL2L11 (gene 10018); in experiment [8]) was inactive. Also, in [9], the compound was classed as inactive. The AC50 in [6] was 41.3 µM (active); in experiment [7], 25.3 µM (active).
Turning to `CCOP(=S)(OCC)Oc1nc(Cl)n(C(C)C)n1`, the AC50 in experiment [1] was 33.5 µM (active); in experiment [2], 9.48 µM (active); in [7] it was 21.2 µM (active); in experiment [8] it was 21.4 µM (active). Further, the compound was classed as inactive (in experiment [4]; in experiment [5]; in experiment [6]; with BCL2L11 (gene 10018); in experiment [9]).
Regarding `CCC(C)n1c(=O)[nH]c(C)c(Br)c1=O` (stereo not drawn), the call in [1], in experiment [4], in experiment [5], in experiment [6], in experiment [8] and in [9] was inactive. Further, the values for the AC50 (in [2]; in [7]; with BCL2L11 (gene 10018)) were 21.6 µM (active), 35.5 µM (active) and 20.7 µM (active), respectively.
For the compound `CN/C(=N\[N+](=O)[O-])NCc1cnc(Cl)s1`, the outcome (in experiment [1]; in experiment [2]; in experiment [4]; in experiment [5]; in [6]; with BCL2L11 (gene 10018)) was inactive. For the same compound, the compound was classed as inactive in experiment [8] and in experiment [9]. Also, the AC50 in experiment [7] is 50 µM (active).
For the compound `CS(=O)(=O)c1ccc(C(=O)C2C(=O)CCCC2=O)c([N+](=O)[O-])c1`, the compound was classed as inactive in [1], in experiment [2], in experiment [4], in experiment [5], in experiment [6] and in [7]. Also, the compound was called inactive (with BCL2L11 (gene 10018); in experiment [8]; in experiment [9]).
